Sampled rows, rich in hits. Any-hit rate of the full collection: about 9.2%.
NPC1 promoter act – activates the NPC1 promoter. Huh7 NPC1 promoter luciferase reporter, 24 h. Potency, µM (titrated, usually from 9.22 µM), inactives show at the top dose activation, usual class: activators. 320,000 tested, 2.4% active. AID 485313; further: % of control where 0% means no effect; nearly all actives have a fitted effect of over 60% in size
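Luciferase expression driven by the NPC1 promoter was measured in stably transfected Huh7 cells after a 24 h compound incubation, using a luciferase reagent and a luminescence read.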
Rab9 prom act – Rab9 promoter activation; Potency, µM (titrated, usually from 9.22 µM), for the others: at the highest dose activation, negative = inhibition, most hits filed as activators; Huh7 Rab9 promoter-luciferase reporter, luminescence, 24 h; 320,000 tested, 2.8% active; further: % of control where 0% means no effect; nearly all actives have a fitted effect of over 60% in size
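Measured in stably transfected Huh7 cells bearing a Rab9 promoter–luciferase construct: 24 h compound treatment at 37 °C, followed by luminescence detection.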
FLuc counter – counter-screen for miR-21 project: firefly luciferase inhibitors or activators; P08659; purified FLuc, Km substrates, luminescence inhibition; Potency, µM (doses to about 57.5 µM), without a hit: at the top dose activity change, negative = inhibition, most hits filed as inhibitors; 360,000 tested, 6.9% active;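 further: plate controls were vehicle for no effect and reference inhibitor for full effect; nearly all actives have a fitted effect of over 55% in size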
Target sequence (P08659 whole entry, looked up): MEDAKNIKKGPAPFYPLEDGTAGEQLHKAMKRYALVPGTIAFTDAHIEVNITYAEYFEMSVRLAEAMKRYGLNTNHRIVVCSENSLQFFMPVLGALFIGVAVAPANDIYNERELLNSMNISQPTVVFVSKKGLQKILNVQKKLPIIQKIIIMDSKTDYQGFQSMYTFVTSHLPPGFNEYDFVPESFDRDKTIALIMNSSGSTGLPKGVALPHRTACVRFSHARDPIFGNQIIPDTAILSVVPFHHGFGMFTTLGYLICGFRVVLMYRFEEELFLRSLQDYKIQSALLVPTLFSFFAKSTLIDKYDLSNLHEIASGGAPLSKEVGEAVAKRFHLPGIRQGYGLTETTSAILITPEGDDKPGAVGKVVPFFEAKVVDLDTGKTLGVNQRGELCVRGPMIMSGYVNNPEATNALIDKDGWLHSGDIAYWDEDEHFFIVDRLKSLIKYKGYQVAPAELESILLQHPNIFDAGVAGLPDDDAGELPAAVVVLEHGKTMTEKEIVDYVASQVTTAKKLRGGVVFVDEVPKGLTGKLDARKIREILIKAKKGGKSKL
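Biochemical qHTS of compounds, final roughly 60 µM downward over six points, against 10 nM purified firefly luciferase using Km concentrations of substrates (10 uM D-luciferin, 10 uM ATP) in Tris acetate pH 7.5 buffer; luminescence output.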
ELG1 repair inh – blocks ELG1-dependent DNA repair in HEK293T cells. HEK293T ELG1-luciferase reporter, luminescence, 16 h; DNA damage induced by 5-fluorouridine. 330,000 tested, 2.3% active. Potency, µM (series often up to 46.1 µM), for the others: at the top dose activity change, negative = inhibition, actives largely listed as inhibitors. AID 504467; further: on the % scale 0 is the no-effect control and ±100 the full control effect; nearly all actives have a fitted effect of over 55% in size
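Cells (2,000 per well) received 5-fluorouridine plus test compound or DMSO and were incubated 16 hr at 37 °C, 5% CO2. Luciferase activity was read by luminescence 30 min after ONE-Glo addition; signal suppression marked inhibition of damage-induced ELG1 function.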
SMN2 splice enh – increases expression of the SMN2 splice variant; HEK293 SMN2-luciferase splicing reporter, luminescence, 30-36 h; Potency, µM (highest dose often 46.1 µM), inactives show at the top dose activity change, positive = activation, most hits filed as activators; 210,000 tested, 2.8% active; AID 1458; further: % of control where 0% means no effect; nearly all actives have a fitted effect of over 55% in size
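HEK293 cells carry an SMN2 […]–luciferase reporter in which exon 7 inclusion puts luciferase in frame. Cells were plated 10-12 h before compound addition, then incubated 30-36 h at 37C. ONE-Glo luminescence was read; sodium butyrate at 4.5 mM final served as control.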
ELG1 genotoxic – genotoxicity induction in ELG1-luciferase HEK293T cells | HEK293T ELG1-luciferase reporter, luminescence, 16 h | Potency, µM (series often up to 46 µM), for the others: at the highest dose activity change, positive = activation, actives largely listed as activators | 330,000 tested, 1.3% active; further: % of control where 0% means no effect; nearly all actives have a fitted effect of over 60% in size
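16 hr compound incubation (37 °C, 5% CO2) of HEK293T cells carrying luciferase-tagged ELG1; luciferase then measured by ONE-Glo luminescence after 30 min at RT.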
The depositor's hits bear a star; u = inconclusive; x = not tested or not shown; [ ] = another dose, or the depositor's remark. The call rests on the fitted dose curve; in most records, active means well fitted curve in the direction sought with a large enough effect; inconclusive means small, poorly fitted or top-dose-only effect, or another doubt; inactive means no such curve, though single readings can be large; an effect the other way counts as inactive or inconclusive. Potency means the concentration at half of the fitted maximal effect.

SMILES	NPC1 promoter act	Rab9 prom act	FLuc counter	ELG1 repair inh	SMN2 splice enh	ELG1 genotoxic
O=C(NC(=S)Nc1ccc(N2CCOCC2)c(Cl)c1)c1cccs1	u	u	19µM*	-6.3%	-9.3%	2.7%
c1csc(-c2ccc3ccccc3n2)c1	u	u	7.57µM*	u	20.8%	u
CCOC(=O)C(=Cc1ccc(OCc2ccc([N+](=O)[O-])cc2)c(OC)c1)C(=O)OCC	-3.1%	-2.3%	15.1µM*	18.4µM*	-12.8%	-8.8%
COCCNC(=O)/C(C#N)=C/c1ccc(-c2ccc(S(=O)(=O)N3CCOCC3)cc2)o1	-2.1%	-3.0%	0.9%	16.4µM*	-1.6%	-5.9%
COc1ccccc1/C=C/C=N/NC(=O)c1ccco1	u	u	16.9µM*	u	x	u
CCOc1ccc(NC(=O)Nc2ccc3snnc3c2)cc1	x	x	-3.2%	x	13.3%	x
O=C(C1CCN(S(=O)(=O)c2ccc(Br)s2)CC1)N1CCN(c2cccc(C(F)(F)F)c2)CC1	x	x	-5.1%	x	-21.8%	x
CC(=O)c1sc(N/N=C\c2cccc(Br)c2)nc1C	-2.7%	17.6%	10.7µM*	u	u	5.9%
CCn1c(SCC(=O)Nc2ccc3c(c2)OCCO3)nnc1-c1c[nH]c2ccccc12	-2.3%	-2.7%	13.5µM*	-4.2%	x	1.2%
O=C(N/N=C/c1ccc(O)cc1)c1cc(-c2ccccc2)nc2ccccc12	0.4%	6.1%	5.36µM*	-2.7%	x	-0.5%
Cc1ccc(NC(=O)/C=C/c2ccc([N+](=O)[O-])s2)c(C)c1	-17.4%	-38.8%	1.9%	u	-102.2%	u
O=C(/C=C/Nc1ccc(F)cc1)c1ccc(Oc2ncccn2)cc1	16.7%	u	u	u	24.4%	0.0%
Cc1cccc(C(=O)N2CCCCCC2)c1	1.8%	8.4%	-1.7%	3.3%	-10.0%	2.1%
O=c1c2c(nc3cc(-c4ccccc4)[nH]n13)CCS2	3.98µM*	2.82µM*	9.53µM*	u	u	u
Cn1c(=O)c2c(nc(N3CCN(Cc4ccccc4)CC3)n2CCSc2ncccn2)n(C)c1=O	-1.2%	-6.8%	-2.2%	5.17µM*	-8.6%	10.4%
CCOc1ccc(-c2cc(-c3nc(-c4ccc(OC)c(OC)c4)no3)[nH]n2)cc1	x	x	19µM*	x	x	x
COc1ccc(Nc2cc(C)nc(N)n2)cc1	22.4%	u	u	u	x	13.3%
COc1ccc(NC(=O)c2cccs2)cc1OC	19.8%	24.3%	u	u	x	23.1µM*
COc1ccc(N/C=C/C(=O)c2ccc(Oc3ncccn3)cc2)cc1	9.2%	5.6%	1.69µM*	18.1%	-9.7%	8.6%
O=C(Nc1ccc(Cc2ccncc2)cc1)C1CCC(N2C(=O)C3C4C=CC(C4)C3C2=O)CC1 (stereo not given)	0.0%	-9.1%	1.5%	6.51µM*	-45.8%	-12.7%
Cc1cc(C)c(NC(=O)Nc2ccc3snnc3c2)c(C)c1	x	x	1.8%	x	-1.0%	x
CCOC(=O)c1[nH]c(C)c(C(=O)OCC(=O)N2CCc3ccccc32)c1C	-3.1%	-1.5%	-0.8%	-1.4%	-0.6%	16.7%
CCOC(=O)c1sc(N/N=C/c2ccc(N(C)C)cc2)nc1C	25.1%	u	10.7µM*	2.7%	x	13.2%
C=CCn1c(C)cc(C2=NNC(=NC(C)(C)C)SC2)c1C	u	u	0.338µM*	u	-89.7%	0.581µM*
O=C(CCc1ccccc1)Nc1cccc([N+](=O)[O-])c1	7.6%	0.5%	-14.1%	-18.9%	9.4%	-1.2%
SMILES	NPC1 promoter act	Rab9 prom act	FLuc counter	ELG1 repair inh	SMN2 splice enh	ELG1 genotoxic
S=c1[nH]c2ccc3ccccc3c2[nH]1	11.4%	u	-29.1%	u	9.9%	14.2%
CCOC(=O)C1=C(C)NC(SC)=C(C#N)C1CC(C)C (stereo not given)	-33.1%	-22.9%	-1.4%	10.3µM*	x	-0.7%
COc1ccc2c(c1)C(=O)[C@H](OC(=O)NCc1ccco1)[C@@H](c1ccc(OC)c(Br)c1)O2	x	x	x	x	2.6%	x
CC(C)CNC(=S)N(Cc1ccco1)Cc1cc2cc3c(cc2[nH]c1=O)OCCO3	-4.0%	-4.5%	-1.3%	10.3µM*	-14.6%	-2.0%
CN(C)c1ccc(NC(=O)CN2CCc3ccccc3C2)cc1	29.2%	u	23.9µM*	u	x	u
COc1ccccc1/C=C/C(=O)Nc1cccc(S(=O)(=O)NC2=NCCCCC2)c1	-5.4%	1.6%	19µM*	-10.7%	3.2%	-7.4%
O=C(CCl)Nc1cc(SCC(O)CO)cc([N+](=O)[O-])c1 (stereo not given)	-45.7%	-66.7%	0.4%	3.26µM*	-105.2%	-25.3%
O=C(N/N=C/c1c(Cl)cccc1Cl)c1n[nH]c2c1CCCC2	2.82µM*	2.82µM*	6.75µM*	u	17.8µM*	u
COc1cc(/C=N\Nc2nc3ccccc3[nH]2)cc(OC)c1OC	-2.5%	-6.2%	10.7µM*	-2.3%	-23.5%	-2.2%
CCN(CC(=O)NCc1cccs1)S(=O)(=O)c1ccccc1Cl	-8.2%	-2.8%	-0.7%	-4.5%	x	0.8%
CCc1ccc(NC(=O)Cc2ccc(NC3=NC4CS(=O)(=O)CC4S3)cc2)cc1 (stereo not given)	0.4%	11.9%	u	7.1%	x	8.0%
CCOc1c(Nc2ccc(C(C)C)cc2)c(=O)c1=O	-2.3%	0.7%	13.5µM*	6.6%	x	1.3%
O=C(Nc1ccc(N2CCN(c3ccc(F)cc3)CC2)c(C(=O)O)c1)c1cccs1	x	x	-2.0%	x	x	x
CN(C(=O)CSc1nc(N)c2c3c(sc2n1)CSC(C)(C)C3)c1ccccc1	-1.2%	-1.5%	u	20.6µM*	-19.0%	-3.9%
CN(C)S(=O)(=O)N1CCC(Oc2ccc(C(=O)NC3Cc4ccccc4C3)cc2)CC1	-16.1%	-17.0%	u	16.1%	x	12.8%
COc1ccc(NC(=O)C2CCN(C(=O)c3sc4nc[nH]c(=O)c4c3C)CC2)cc1Cl	x	x	-7.2%	x	x	x
COc1ccc(-n2ncc3c(NC(C)C)ncnc32)cc1	0.282µM*	0.316µM*	1.35µM*	u	2.82µM*	u
Cc1ccc(-c2nnc3c4ccccc4c(C)nn23)cc1NC(=O)c1ccccc1	x	x	-17.3%	x	8.8%	x
CCOc1ccccc1Nc1nnc(SCc2nnc(-c3cc(OC)c(OC)c(OC)c3)o2)s1	-0.2%	-1.8%	-0.7%	5.8µM*	-18.4%	-5.9%
Cc1ccc2nc(CN3CCN(C(=O)Nc4ccc(F)cc4)CC3)oc2c1	x	x	-7.1%	x	x	x
Cc1ccccc1OCC(=O)N/N=C/c1cn(C)c2ccccc12	-1.5%	12.7%	15.1µM*	-12.0%	x	-2.2%
Cc1cccc(S(=O)(=O)c2c(C)cc(C)nc2Cl)c1	-1.2%	8.1%	3.0%	-2.5%	4.9%	-0.9%
O=c1c2c(nc3cc(-c4ccccc4Cl)[nH]n13)CCS2	u	3.55µM*	8.49µM*	u	15.8µM*	u

High-throughput results (PubChem)
